In PubChem BioAssay (NCATS):
“And” between values parts separate entries of the source, which are not always exact repeats. Equal values may be shown once. Inconclusive results are not listed. The source made the active and inactive calls. Unless noted, the call rests on the fitted dose curve; in most records, active means well fitted curve in the direction sought with a large enough effect; inconclusive means small, poorly fitted or top-dose-only effect, or another doubt; inactive means no such curve, though single readings can be large; an effect the other way counts as inactive or inconclusive.

Columns and labels:
[1] = qHTS Assay for Identifying Gametocytocidal Compounds (AID 743244);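 further: on the % scale 0 is the no-effect control and ±100 the full control effect; actives lower the fluorescent signal which means gametocytes are killed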; conditions: P. falciparum 3D7 stage III-V gametocytes, alamarBlue, 72 h; max response: stronger effect = lower value
Method in brief: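 Stage III-V P. falciparum 3D7 gametocytes, 20,000 per well, were exposed to compounds for 72 h at 37C, 5% CO2. AlamarBlue was then added for 24 h and viability was read as fluorescence at Ex 525/Em 598 nm.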

[2] = qHTS assay for cell viability of HEK293 cells (AID 743288); conditions: ATP luminescence (CellTiter-Glo), 18 h, stronger effect = lower value; further: on the % scale 0 is the no-effect control and ±100 the full control effect; nearly all actives have a fitted effect of over 50% in size
Method in brief: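 Luminescent ATP quantitation served as the viability read-out. Cells (parental HEK293, 2,000/well) received compounds after at least 5 h at 37 C and were exposed for 18 h before a 30 min room-temperature reagent step.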

[3] = qHTS assay for cell viability of the p53RE-bla HCT-116 cell line (AID 743292); further: on the % scale 0 is the no-effect control and ±100 the full control effect; nearly all actives have a fitted effect of over 55% in size
Method in brief: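 HCT-116 p53RE-bla cells seeded 4,000/well; 5 h at 37 C; compound (DMSO) added; 16 h at 37 C; CellTiter-Glo added, 30 min RT; luminescence read.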

[4] = qHTS assay for measurement of the activity of small molecule inhibitors on Zika virus induced Caspase-3 activity in human iPSC derived neural progenitor cells (hNPCs) (AID 1224857); further: % of control where 0% means no effect; nearly all actives have a fitted effect of over 65% in size
Method in brief: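 Human iPSC-derived neural progenitor cells pretreated 1 hr with compounds, then infected with Zika virus (2 FFU/cell) for 6 hours at 37 C. Caspase-3/7 measured by Caspase-Glo luminescence; % inhibition calculated from induction scaled to uninfected (0%) and infected (100%) wells.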

[5] = qHTS assay to identify small molecule inhibitors of chordoma cells - UCH-1 (AID 1259355); further: on the % scale 0 is the no-effect control and ±100 the full control effect; nearly all actives have a fitted effect of over 55% in size
Method in brief: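 Cells (800/well) were seeded and left overnight at 37 C, 5% CO2, then treated with drugs at 15 concentrations plus a combination mix of auranofin, camptothecin, doxorubicin, rubitecan and topotecan. Viability after 48hr was read by CellTiter-Glo luminescence.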

[6] = qHTS assay to identify small molecule inhibitors of chordoma cells - UCH-2 (AID 1259356); further: on the % scale 0 is the no-effect control and ±100 the full control effect
[7] = P-glycoprotein substrates identified in KB-8-5-11 adenocarcinoma cell line, qHTS therapeutic library screen (AID 1346987); conditions: outcome: dose series up to 44.5 µM; further: on the % scale 0 is the no-effect control and ±100 the full control effect; nearly all actives have a fitted effect of over 65% in size
Method in brief: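 P-gp-mediated resistance screen: KB-8-5-11 cells treated 72 h with compounds in dose-response. CellTiter-Glo viability.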

[8] = NS1 protein of Zika virus - qHTS assay to identify small molecule inhibitors in human HEK 293 cells (AID 1347053);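 further: plate controls were infected untreated cells for no effect and uninfected cells for full effect; nearly all actives have a fitted effect of over 55% in size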
Method in brief: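 HEK 293 cells pretreated with compound for 1 h, then infected with ZIKV MR766 (MOI 0.5) for 24 h at 37 C. NS1 detected by TR-FRET with two anti-NS1 antibodies; normalized to uninfected (0%) and infected (100%) wells.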

[9] = qHTS of pediatric cancer cell lines to identify multiple opportunities for drug repurposing: Primary screen for TC32 cells (AID 1347089); further: on the % scale 0 is the no-effect control and ±100 the full control effect; nearly all actives have a fitted effect of over 60% in size
Method in brief: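 A viability screen of TC32 cells was run over 48 h, with primary MIPE doses spanning 0.78 nM–46 µM and NPC doses 0.59 nM–46 µM. ATP luminescence (CellTiter-Glo) served as the read-out.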

[10] = qHTS of pediatric cancer cell lines to identify multiple opportunities for drug repurposing: Primary screen for DAOY cells (AID 1347090);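 further: plate controls were DMSO for no effect and bortezomib for full effect; nearly all actives have a fitted effect of over 55% in size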
Method in brief: (§1)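 Viability measured as metabolically active cells via CellTiter-Glo luminescence following 48 hours of compound exposure, 11-point dilutions in confirmatory testing. 500-1,000 cells/well plated 5 hours before dosing; controls were DMSO and 2.3 µM bortezomib.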

[11] = qHTS of pediatric cancer cell lines to identify multiple opportunities for drug repurposing: Primary screen for SJ-GBM2 cells (AID 1347091);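 further: plate controls were DMSO neutral control for no effect and bortezomib for full effect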
Method in brief: as §1

[12] = qHTS profiling of the MIPE4 collection as inhibitors of Plasmodium falciparum (3D7) proliferation (AID 743344; call rule not given here;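 further: scaled between DMSO vehicle wells and 0.29 µM artemisinin as full inhibition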); conditions: P. falciparum 3D7 in erythrocytes, SYBR Green DNA fluorescence, 72 h; at 9.64 µM (top of the series) unless noted
Method in brief: (§2)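 Erythrocytes infected with P. falciparum (0.3% parasitemia, 2.5% hematocrit) incubated with compounds 72 h at 37 C, 5% CO2. Lysis with saponin/Triton buffer containing SYBR Green I, overnight at room temperature in the dark; DNA fluorescence (485/535 nm) normalised to 0.29 uM artemisinin and DMSO.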

[13] = qHTS profiling of the MIPE4 collection as inhibitors of Plasmodium falciparum (DD2) proliferation (AID 743345; call rule not given here); conditions: P. falciparum Dd2 in erythrocytes, SYBR Green DNA, 72 h; at 9.64 µM (top of the series) unless noted
Method in brief: as §2

[14] = qHTS profiling of the MIPE4 collection as inhibitors of Plasmodium falciparum (DD2) proliferation (Rep 2) (AID 743346; call rule not given here); conditions: P. falciparum Dd2 in erythrocytes, SYBR Green DNA, 72 h; at 9.64 µM (top of the series) unless noted
Method in brief: as §2

[15] = qHTS profiling of the MIPE4 collection as inhibitors of Plasmodium falciparum (HB3) proliferation (AID 743347; call rule not given here;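 further: plate controls were DMSO vehicle wells for no effect and artemisinin wells for full effect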); conditions: P. falciparum HB3 in erythrocytes, SYBR Green DNA, 72 h; at 9.64 µM (top of the series) unless noted
Method in brief: as §2

Cc1cc(=O)[nH]c(=S)[nH]1
inactive: max response [1] 4.75% | max response [2] -3.4% | outcome [3] | outcome [4] | outcome [5] | outcome [6] | outcome [7] | outcome [8] | outcome [9] | outcome [10] | outcome [11]

CC(=O)N[C@@H](Cc1ccc(O)cc1)C(=O)O
inactive: max response [1] -6.61% | outcome [4] | outcome [5] | outcome [6] | outcome [7] | outcome [8] | outcome [9] | outcome [11]

COc1ccc(NS(=O)(=O)c2ccc(N)cc2)nn1
101%: parasite growth remaining, % of DMSO control (lower = more inhibition) [13]
103%: parasite growth, % of DMSO control [12]
141%: parasite growth, % of control (lower = inhibition) [14]
62.1%: growth, % of control [15]
inactive: max response [1] 10.4% | outcome [4] | outcome [5] | outcome [6] | outcome [7] | outcome [9] | outcome [10] | outcome [11]

O=C1CC[C@@H](C(=O)O)N1
inactive: max response [1] -5.19% | outcome [4] | outcome [5] | outcome [6] | outcome [7] | outcome [9] | outcome [10] | outcome [11]

CCCCC1(COC(=O)CCC(=O)O)C(=O)N(c2ccccc2)N(c2ccccc2)C1=O
inactive: max response [1] 1.1% | outcome [4] | outcome [5] | outcome [6] | outcome [7] | outcome [8] | outcome [9] | outcome [10] | outcome [11]

CC(=O)N[C@@H](CC(C)C)C(=O)O
inactive: max response [1] -15.3% | outcome [4] | outcome [6] | outcome [7] | outcome [9] | outcome [10] | outcome [11]

CCOC(N)=O
inactive: max response [1] -2.14% | outcome [4] | outcome [5] | outcome [6] | outcome [7] | outcome [8] | outcome [9] | outcome [10] | outcome [11]

CC(=O)Oc1cccc(C)c1
inactive: max response [1] 19.2% | outcome [4] | outcome [5] | outcome [6] | outcome [7] | outcome [8] | outcome [9] | outcome [11]

Cc1ccc(C(C)C)c(O)c1
inactive: max response [1] 22.6% | max response [2] -16.2% | outcome [3] | outcome [4] | outcome [6] | outcome [7] | outcome [8] | outcome [9] | outcome [10] | outcome [11]

Cc1cc(O)cc(C)c1Cl
inactive: max response [1] -2.6% | max response [2] -9.96% | outcome [3] | outcome [4] | outcome [5] | outcome [7] | outcome [9] | outcome [10] | outcome [11]

CC(=O)N(CC(O)CO)c1c(I)c(C(=O)NCC(O)CO)c(I)c(C(=O)NCC(O)CO)c1I (centres undefined)
inactive: max response [1] -11.4% | outcome [4] | outcome [5] | outcome [6] | outcome [7] | outcome [9] | outcome [10] | outcome [11]

CCCNC(C)(C)COC(=O)c1ccccc1
inactive: max response [1] 5.84% | outcome [4] | outcome [5] | outcome [6] | outcome [7] | outcome [8] | outcome [9] | outcome [10] | outcome [11]

C=CCNC(N)=S
inactive: max response [1] 5.17% | max response [2] -7.7% | outcome [3] | outcome [4] | outcome [5] | outcome [6] | outcome [7] | outcome [8] | outcome [9] | outcome [11]

O=C(O)/C=C/c1ccc(Cn2ccnc2)cc1
inactive: max response [1] 13.5% | outcome [4] | outcome [5] | outcome [6] | outcome [7] | outcome [8] | outcome [9] | outcome [11]

CC(CN(C)C)C(C)(O)Cc1ccc(Cl)cc1 (centres undefined)
inactive: max response [1] -5.22% | outcome [4] | outcome [5] | outcome [6] | outcome [7] | outcome [8] | outcome [9] | outcome [10] | outcome [11]

CC1(C)S[C@@H]2[C@H](NC(=O)C(C(=O)O)c3ccccc3)C(=O)N2[C@H]1C(=O)O (some centres undefined)
inactive: max response [1] -0.734% | outcome [4] | outcome [5] | outcome [6] | outcome [7] | outcome [8] | outcome [9] | outcome [10] | outcome [11]

Cc1cc(C)c(NC(=O)CN(CC(=O)O)CC(=O)O)c(C)c1Br
inactive: max response [1] 9.03% | outcome [4] | outcome [5] | outcome [6] | outcome [7] | outcome [8] | outcome [9] | outcome [10]

CCS(=O)(=O)CCn1c([N+](=O)[O-])cnc1C
inactive: max response [1] 9.95% | outcome [4] | outcome [6] | outcome [7] | outcome [8] | outcome [9] | outcome [11]

O=C(O)CNC(=O)c1ccccc1I
inactive: max response [1] -0.623% | outcome [4] | outcome [5] | outcome [6] | outcome [7] | outcome [9] | outcome [10] | outcome [11]

Cc1ncc(CO)c(CN)c1O
inactive: max response [1] 6.59% | outcome [4] | outcome [5] | outcome [7] | outcome [8] | outcome [9] | outcome [11]

CCC(C)(CN(C)C)OC(=O)c1ccccc1 (centres undefined)
inactive: max response [1] -2.53% | outcome [4] | outcome [5] | outcome [6] | outcome [7] | outcome [9] | outcome [10] | outcome [11]

CC(=O)N(CC(O)CN(C(C)=O)c1c(I)c(C(=O)NCC(O)CO)c(I)c(C(=O)NCC(O)CO)c1I)c1c(I)c(C(=O)NCC(O)CO)c(I)c(C(=O)NCC(O)CO)c1I (centres undefined)
inactive: max response [1] -5.28% | outcome [4] | outcome [7] | outcome [8] | outcome [9] | outcome [10] | outcome [11]

CN1CC(=O)NC1=N
inactive: max response [1] -8.6% | outcome [4] | outcome [6] | outcome [7] | outcome [8] | outcome [9] | outcome [11]

CC(C)=CCC/C(C)=C/CO
inactive: max response [1] 19.8% | max response [2] 0.933% | outcome [3] | outcome [4] | outcome [5] | outcome [6] | outcome [7] | outcome [8] | outcome [9] | outcome [11]

C[C@@H](N)C(=O)O
inactive: max response [1] -2.49% | outcome [4] | outcome [6] | outcome [7] | outcome [8] | outcome [9] | outcome [10] | outcome [11]

CCCOC(=O)c1ccc(N)cc1
inactive: max response [1] -6.49% | outcome [4] | outcome [5] | outcome [6] | outcome [7] | outcome [8] | outcome [9] | outcome [10] | outcome [11]

NNC(=O)CP(=O)(c1ccccc1)c1ccccc1
inactive: max response [1] -4.41% | outcome [4] | outcome [5] | outcome [6] | outcome [7] | outcome [8] | outcome [9] | outcome [11]

O=C(NCCCN1CCOCC1)c1ccc(Cl)cc1
inactive: max response [1] -7.89% | outcome [4] | outcome [5] | outcome [6] | outcome [7] | outcome [8] | outcome [9] | outcome [10] | outcome [11]

C/C=C1\[C@H]2C=C(C)C[C@]1(N)c1ccc(=O)[nH]c1C2
inactive: max response [1] 2.62% | outcome [4] | outcome [5] | outcome [6] | outcome [7] | outcome [8] | outcome [9] | outcome [11]

Cc1c(N(C)C)c(=O)n(-c2ccccc2)n1C
inactive: max response [1] -4.29% | max response [2] 1.77% and -15.3% | outcome [3] | outcome [4] | outcome [5] | outcome [7] | outcome [8] | outcome [9] | outcome [10] | outcome [11]

c1ccc2[nH]ccc2c1
inactive: max response [1] -5.55% | outcome [4] | outcome [5] | outcome [6] | outcome [7] | outcome [8] | outcome [9] | outcome [10] | outcome [11]

CC(=O)SC[C@@H](Cc1ccccc1)C(=O)NCC(=O)OCc1ccccc1
inactive: max response [1] 3.78% | outcome [4] | outcome [5] | outcome [6] | outcome [7] | outcome [8] | outcome [9] | outcome [10]

COc1cc(C(=O)NCCCCCC(=O)O)cc(OC)c1OC
inactive: max response [1] 4.11% | outcome [4] | outcome [5] | outcome [7] | outcome [8] | outcome [9] | outcome [11]

Cc1cc(NC(=O)C2=C(O)c3ccccc3S(=O)(=O)N2C)no1
inactive: max response [1] -9.54% | outcome [4] | outcome [5] | outcome [6] | outcome [7] | outcome [8] | outcome [9] | outcome [11]

O=C(Cn1ccnc1[N+](=O)[O-])NCCO
inactive: max response [1] 11.8% | outcome [4] | outcome [5] | outcome [6] | outcome [7] | outcome [8] | outcome [9] | outcome [10] | outcome [11]
